Screening data from PubChem.
This is a sample that favours compounds with a hit; in the whole collection about 7.9% have one here.
SW480 rereplic = induces DNA re-replication in SW480 colon adenocarcinoma cells; Potency, µM (series often up to 46.1 µM), inactives show at the top dose re-replication activation, usual class: activators; 340,000 compounds, 1.8% hits; AID 624297; SW480 DNA re-replication, Hoechst DNA content imaging, 48 h; note: % of control where 0% means no effect; nearly all actives have a fitted effect of over 55% in size
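Image-based read-out: total Hoechst fluorescence of nuclei (405 nm excitation, 500-530 nm emission), with hits raising the fraction of high-intensity nuclei. SW480 colon cells incubated 48 hr with compounds at 37 C.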
KB-V1 MDR tox = kills drug-selected multidrug resistant KB-V1 cells | KB-V1 MDR cells viability, CellTiter-Glo, 72 h | Potency, µM (highest dose often 46.1 µM), hits mostly cytotoxic | 400,000 compounds, 3.4% hits | AID 1347076; note: % is set by controls: 0 for no effect and ±100 for the full control effect; nearly all actives have a fitted effect of over 60% in size
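qHTS viability screen in drug-selected KB-V1 MDR cells: 72 h compound treatment at 37 degrees C, ATP luminescence end point.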
HT1080-NT tox = kills 2HG-producing HT-1080-NT fibrosarcoma cells; 360,000 compounds, 1.6% hits; AID 686970; Potency, µM (titrated, usually from 46.1 µM), for inactives: at the top dose activity, negative = less viability, hits mostly cytotoxic; HT-1080-NT fibrosarcoma viability, CellTiter-Glo ATP luminescence, 48 h;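 note: NT is the 2HG producing partner of a matched IDH1 knockdown line; 0% = DMSO-treated cells and -100% = media-only wells without cells; nearly all actives have a fitted effect of over 55% in size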
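A 48-hour cytotoxicity screen used HT-1080-NT cells plated 2 hours before compound delivery. ATP-based CellTiter-Glo luminescence measured viability, normalized to DMSO and no-cell controls.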
KB-3-1 tox = KB-3-1 parental cell cytotoxicity; 400,000 compounds, 1.4% hits; KB-3-1 viability, CellTiter-Glo ATP luminescence, 72 h; Potency, µM (top dose mostly 46.1 µM), hits mostly cytotoxic; note: % is set by controls: 0 for no effect and ±100 for the full control effect; nearly all actives have a fitted effect of over 60% in size
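Multi-concentration cytotoxicity screen in KB-3-1 cells grown in DMEM lacking phenol red with 10% FBS. After 72 h at 37 °C with compound, ATP-dependent luminescence was recorded.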
HT1080 IDH1KD tx = toxicity to HT-1080 IDH1 knockdown cells (counter line) | HT-1080 IDH1 knockdown viability, ATP luminescence, 48 h | Potency, µM (doses to about 46.1 µM), for inactives: at the highest dose activity, negative = toxicity, usual class: cytotoxic | 360,000 compounds, 2% hits | AID 686971;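 note: 0% = DMSO wells and -100% = cell-free medium wells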
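In this qHTS, HT-1080 cells depleted of IDH1 are exposed for 48 h at 37 °C to compound titrations. Toxicity is scored from CellTiter-Glo luminescence, with DMSO as full viability and medium alone as none.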
MCF10A rereplic = inducers of DNA re-replication in MCF 10A breast cells. 350,000 compounds, 2.9% hits. Potency, µM (titrated, usually from 46.1 µM), for inactives: top-dose activity, positive = re-replication, hits mostly activators. AID 624296. MCF 10A DNA re-replication, Hoechst nuclear intensity, 48 h; note: % of control where 0% means no effect; nearly all actives have a fitted effect of over 50% in size
Numbers without * were called inactive; i = inactive; ? = inconclusive; . = not tested or not shown; ! = repeats disagree. Calls come from the whole dose curve; as a rule, active = well fitted curve in the direction sought with a large enough effect; inconclusive = small, poorly fitted or top-dose-only effect, or another doubt; inactive = no such curve, though single readings can be large; an effect the other way counts as inactive or inconclusive. Potency is the fitted concentration of half-maximal effect.

SMILES	SW480 rereplic	KB-V1 MDR tox	HT1080-NT tox	KB-3-1 tox	HT1080 IDH1KD tx	MCF10A rereplic
O=C(CSc1nc2c(oc3ccccc32)c(=O)[nH]1)Nc1cccc(Cl)c1	.	i	.	i	.	.
COc1ccc(CNCCC(c2ccccc2)c2ccc3c(c2)OCO3)cc1 (stereo not given)	?	?	?	?	?	18.4µM*
Cc1cc(N2C(=O)C3C4c5ccccc5C(c5ccccc54)C3C2=O)no1 (stereo not given)	6.2%	8.2µM*	7.8%	i	2.6%	?
CCN(c1cccc(C(F)(F)F)c1)S(=O)(=O)c1ccc2c(c1)CCN2C(=O)C1CC1	-0.6%	?	-28.3%	11.2µM*	?	27.3%
Cc1cc(C)cc(OCC(=O)Nc2ccncc2)c1	1.8%	i	-6.8%	?	-13.9%	4.8%
CCCc1cc(CN2CCOCC2)c(O)c(CN2CCOCC2)c1O	?	?	13.0%	i	?	14.6µM*
COCCN(C(=O)COC(=O)CCSc1ccc(F)cc1)c1c(N)n(Cc2ccccc2)c(=O)[nH]c1=O	3.1%	i	2.2%	i	3.9%	-1.9%
CCOC(=O)N1CCN(c2ccccc2OC)CC1	-10.7%	i	20.8%	i	24.3%	-2.0%
COc1ccc(Cc2nnc(NC(=O)c3ccc(F)cc3)s2)cc1OC	-0.9%	i	11.7%	i	1.8%	-2.7%
COc1ccc(OC)c(/C=C/C(=O)N2CCCc3ccccc32)c1	10.4%	?	-10.8%	i	-0.7%	-0.1%
O=C(NCCS(=O)(=O)N1CCN(c2ccccc2F)CC1)c1ccc(Cl)cc1	-3.4%	?	0.2%	i	1.7%	13.0%
Cc1ccccc1-n1ncc2c(SCC(=O)NCc3cccs3)ncnc21	20.6µM*	7.31µM*	?	5.17µM*	20.6µM*	12.6µM*
CCOc1ccc(N=Nc2ccc(N)cc2N)cc1	1.1%	.	.	.	.	-3.8%
Oc1ccc(C[C@H]2CN([C@@H](Cc3ccc(O)cc3)CN3CCC[C@@H]3CN3C(=S)NC[C@@H]3Cc3ccccc3)C(=S)N2CC2CCCCCC2)cc1	.	i	11.6µM*	?	16.4µM*	.
CC1(C)COCN1S(=O)(=O)c1ccc(C(=O)Nc2nnc(-c3ccc(Cl)s3)o2)cc1	?	i	?	?	2.82µM*	?
CCCc1nc2ccccc2c(C(=O)OCC(=O)N2CCc3ccccc32)c1CC	0.4%	6.51µM*	0.6%	?	-15.9%	20.6µM*
C(=C\c1ccccc1)/C=N/Nc1nc2ccccc2[nH]1	?	i	?	14.6µM*	?	4.61µM*
c1ccc(CNc2nc(-c3cccs3)nc3ccccc23)cc1	-7.1%	i	?	i	18.4µM*	?
O=C(CNC(=O)c1ccccc1)N/N=C/c1cc(Br)ccc1O	?	?	?	?	16.4µM*	12.9%
COc1cccc(-c2ccc3ncnc(NCc4cc(C)cs4)c3c2)c1	-2.9%	i	.	?	.	37.6%
CCCCN(CCCC)c1ccc(C=Nc2ccc(/C=C/c3ccnc4ccccc34)cc2)cc1C	.	23.1µM*	.	?	.	.
COc1cc2ccccc2cc1C(=O)N1CCCC(C(F)(F)F)C1 (stereo not given)	-5.8%	14.6µM*	1.6%	i	-10.8%	-4.5%
CCOC(=O)c1cnc(-n2cc(C)cn2)nc1Nc1ccccc1OC	10.3%	1.84µM*	-3.7%	?	27.9%	18.1%
O=C(NCc1cccs1)c1ccc2nc([C@@H]3O[C@H](CO)[C@H](O)[C@H](O)[C@H]3O)[nH]c2c1	.	i	28.9%	i	18.0%	.
CCOC(=O)C1CCCN(C(=O)C2CCN(S(=O)(=O)c3cccs3)CC2)C1 (stereo not given)	0.5%	i	6.8%	20.6µM*	15.7%	-1.7%
